Potency data for 44 molecules are collected here from PubChem BioAssay (NCATS).

The nature of assay [1]: qHTS of pediatric cancer cell lines to identify multiple opportunities for drug repurposing: Primary screen for RD cells (AID 1347104). Also: nearly all actives have a fitted effect of over 55% in size. In a few lines: (§1)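 Cells seeded at 500-1,000 cells/well in growth media, rested 5 hours at 37 degrees C, 5% CO2, then dosed; MIPE compounds at 11-point (from 0.78 nM) and NPC at 8-point (from 0.59 nM) final concentrations. Viability by CellTiter-Glo luminescence after 48 hours.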

Assay [2] is described as follows: qHTS of pediatric cancer cell lines to identify multiple opportunities for drug repurposing: Primary screen for MG 63 (6-TG R) cells (AID 1347105). Also: nearly all actives have a fitted effect of over 50% in size. Also: potency is read from the fitted curve at half-maximal effect. In a few lines: as §1
(In general: In qHTS, concentration-response curves come from the screen itself.)

Assay [3] can be described thus: qHTS of pediatric cancer cell lines to identify multiple opportunities for drug repurposing: Primary screen for control Hh wild type fibroblast cells (AID 1347106).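 Also: series mostly up to about 46 µM; a drop in luminescence marks cytotoxicity and a rise apparent proliferation; nearly all actives have a fitted effect of over 55% in size.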 In a few lines: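 Cells (500-1,000/well) in growth media were settled 5 h at 37 degrees C, then given compounds for 48 h. Viability was read as CellTiter-Glo luminescence. Primary runs used MIPE at 11 points (0.78 nM-46 µM) and NPC at 8 points (0.59 nM-46 µM); follow-ups used 11 points.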

The nature of assay [4]: qHTS of pediatric cancer cell lines to identify multiple opportunities for drug repurposing: Primary screen for Rh30 cells (AID 1347107). Also: series mostly up to about 46 µM; nearly all actives have a fitted effect of over 75% in size. In a few lines: (§2)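 Cells (500-1,000/well) rested 5 h, then received compounds for 48 h; metabolically active cells were measured by CellTiter-Glo luminescence. Final concentrations spanned up to 46 µM (MIPE, 11-point) or 0.59 nM-46 µM (NPC, 8-point) in primary screens, 11-point in follow-ups.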

The nature of assay [5]: qHTS of pediatric cancer cell lines to identify multiple opportunities for drug repurposing: Primary screen for Rh41 cells (AID 1347108). Also: nearly all actives have a fitted effect of over 70% in size. Also: potency is read from the fitted curve at half-maximal effect. In a few lines:
as §1

The nature of assay [6]: qHTS of pediatric cancer cell lines to identify multiple opportunities for drug repurposing: Confirmatory screen for NB1643 cells (AID 1347109). Also: nearly all actives have a fitted effect of over 45% in size. In a few lines:
as §2

A short description of assay [7]: qHTS of pediatric cancer cell lines to identify multiple opportunities for drug repurposing: Confirmatory screen for A673 cells (AID 1347110).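 Also: cells exposed to compound for 48 h before the viability read; nearly all actives have a fitted effect of over 65% in size.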 In a few lines:
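Viability was read as ATP luminescence (CellTiter-Glo) after 48 h of compound exposure at 37 C in A673 cells seeded at 500-1,000/well. Titrations reached 46 uM final, with 11 points in the confirmatory screen. Concentration-response curves were fitted directly.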

Assay [8] can be described thus: qHTS of pediatric cancer cell lines to identify multiple opportunities for drug repurposing: Confirmatory screen for BT-12 cells (AID 1347112). Also: nearly all actives have a fitted effect of over 55% in size. In a few lines:
as §2

A short description of assay [9]: qHTS of pediatric cancer cell lines to identify multiple opportunities for drug repurposing: Confirmatory screen for LAN-5 cells (AID 1347113). Also: nearly all actives have a fitted effect of over 65% in size. In a few lines:
as §2

Assay [10] can be described thus: qHTS of pediatric cancer cell lines to identify multiple opportunities for drug repurposing: Confirmatory screen for NB-EBc1 cells (AID 1347115).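 Also: cells exposed to compound for 48 h before the viability read; nearly all actives have a fitted effect of over 45% in size.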 In a few lines: as §2
The nature of assay [11]: qHTS of pediatric cancer cell lines to identify multiple opportunities for drug repurposing: Confirmatory screen for SJ-GBM2 cells (AID 1347116). Also: nearly all actives have a fitted effect of over 60% in size. In a few lines: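 Viability measured as metabolically active cells via CellTiter-Glo luminescence following 48 hours of compound exposure, 11-point dilutions in confirmatory testing. 500-1,000 cells/well plated 5 hours before dosing; controls were DMSO and 2.3 µM bortezomib.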

A short description of assay [12]: qHTS of pediatric cancer cell lines to identify multiple opportunities for drug repurposing: Confirmatory screen for TC32 cells (AID 1347118).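 Also: cells exposed to compound for 48 h before the read; nearly all actives have a fitted effect of over 65% in size.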 In a few lines:
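qHTS, TC32, 48 h drug treatment, CellTiter-Glo luminescence as a proxy for metabolically active cells; primary top concentration 46 µM (MIPE 11-pt, NPC 8-pt); confirmatory 11-pt.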

Assay [13] is described as follows: qHTS of pediatric cancer cell lines to identify multiple opportunities for drug repurposing: Confirmatory screen for MG 63 (6-TG R) cells (AID 1347119). Also: nearly all actives have a fitted effect of over 55% in size. In a few lines:
as §2

Assay [14] can be described thus: qHTS of pediatric cancer cell lines to identify multiple opportunities for drug repurposing: Confirmatory screen for control Hh wild type fibroblast cells (AID 1347121). Also: nearly all actives have a fitted effect of over 70% in size. In a few lines:
as §2

A short description of assay [15]: qHTS of pediatric cancer cell lines to identify multiple opportunities for drug repurposing: Confirmatory screen for U-2 OS cells (AID 1347122). Also: nearly all actives have a fitted effect of over 65% in size. In a few lines:
as §2

Assay [16] in a line: qHTS of pediatric cancer cell lines to identify multiple opportunities for drug repurposing: Confirmatory screen for Rh18 cells (AID 1347125). Also: nearly all actives have a fitted effect of over 55% in size. In a few lines: as §2

SMILES strings stand for the structures. Records with an inconclusive call do not appear. Activity calls are given as the source filed them. Calls follow the shape of the dose curve; as a rule, active = well fitted curve in the direction sought with a large enough effect; inconclusive = small, poorly fitted or top-dose-only effect, or another doubt; inactive = no such curve, though single readings can be large; an effect the other way counts as inactive or inconclusive.

In the case of `C=CCN1CC[C@]23CCCC[C@H]2[C@H]1Cc1ccc(O)cc13`, the Potency result in [1], in assay [2], in [3], in assay [4] and in [5] was “inactive” each time.

As to `C#C[C@]1(O)C=C[C@H]2[C@@H]3CCC4=CC(=O)CC[C@@H]4[C@H]3CC[C@@]21CC`, the Potency entry in [1], in assay [2], in assay [3] and in assay [4] was “inactive” in each case.

In the case of `CC1=C2[C@H]3OC(=O)[C@@H](C)[C@@H]3CC[C@@]2(C)C=CC1=O`, the Potency entry in assay [1], in [3], in [4] and in assay [5] was “inactive” in each case.

On to `CC(C)=C[C@@H]1[C@@H](C(=O)OCc2coc(Cc3ccccc3)c2)C1(C)C`, for which the Potency result in [1], in assay [3], in assay [4] and in assay [5] was “inactive” throughout.

Consider `CCC(=O)C(CCN(C)C)(c1ccccc1)c1ccccc1`, for which the Potency result in [1], in assay [2], in assay [3], in assay [4] and in assay [5] was “inactive” in each case.

As for `Cc1c(Cl)c(=O)oc2cc(OP(=O)(OCCCl)OCCCl)ccc12`, the Potency result in [2], in [4] and in assay [5] was “inactive” each time.

As for `O=C(CCl)c1ccc(Cl)cc1Cl`, the Potency entry in [3] and in [4] was “inactive” each time.

In the case of `CC(C)=CCN1CC[C@@]2(C)c3cc(O)ccc3C[C@@H]1[C@@H]2C`, the Potency result in assay [2], in assay [3] and in [4] was “inactive” each time.

Take `CC[C@H]1C[C@@H]2C[C@H]3c4[nH]c5ccc(OC)cc5c4CCN(C2)[C@@H]13`: in assay [4], the Potency entry was “inactive”. The Potency in [5] was 30 µM (active).

Take `COP(=O)(OC)C(O)C(Cl)(Cl)Cl` (configuration not stated): the Potency entry in [2], in [4] and in [5] was “inactive” in each case.

For `CN1[C@@H]2CC[C@H]1CC(OC(=O)c1cc(Cl)cc(Cl)c1)C2` (some centres not stated), the Potency result in assay [2], in assay [3], in assay [4], in [6], in assay [7] and in [8] was “inactive” each time. The Potency result in [9], in assay [10], in assay [11], in assay [12], in [13] and in assay [14] was “inactive” each time. Further, the Potency result in [15] and in assay [16] was “inactive” in each case.

For the molecule `N#Cc1nn(-c2c(Cl)cc(C(F)(F)F)cc2Cl)c(N)c1S(=O)C(F)(F)F` (configuration not stated), the Potency entry in [3] and in assay [4] was “inactive” each time.

Regarding `Cc1nc2ccccc2c(=O)n1-c1ccccc1Cl`, the Potency result in assay [3], in assay [4] and in [5] was “inactive” each time.

With `COc1cc(C[C@@H](C)N)c(OC)cc1Br`, the Potency entry in assay [2], in assay [3], in [4] and in assay [5] was “inactive” throughout.

For `CC(C(O)c1ccccc1)N(C)C/C=C/c1ccccc1` (configuration not stated), the Potency entry in [2], in assay [3], in [4] and in [5] was “inactive” in each case.

Consider `C[C@]12C=CC(=O)C=C1CC[C@@H]1[C@@H]2CC[C@@]2(C)[C@H]1CC[C@]2(C)O`, for which the Potency result in [2], in assay [3], in [4] and in [5] was “inactive” throughout.

Turning to `O=C1CN2CCOC2(c2ccccc2Cl)c2cc(Cl)ccc2N1` (configuration not stated), the Potency result in assay [2], in assay [4] and in assay [5] was “inactive” each time.

In the case of `CC(C)NCC(O)c1ccc(N)c(C#N)c1` (configuration not stated), the Potency entry in assay [2] and in assay [4] was “inactive” in each case.

For the molecule `Clc1ccc(CO/N=C(\Cn2ccnc2)c2ccc(Cl)cc2Cl)c(Cl)c1`, the Potency entry in [3] and in [4] was “inactive” throughout.

As for `NC1(c2ccccc2)CCCCC1`, the Potency result in assay [2], in [3] and in assay [4] was “inactive” each time.

Consider `CCc1cc(OC)c(C[C@H](C)N)cc1OC`, for which the Potency result in [2], in [3] and in assay [4] was “inactive” in each case.

With `O=c1[nH]c2cc(Cl)ccc2n1C1CCNCC1`, the Potency entry in assay [2], in assay [3], in assay [4] and in [5] was “inactive” throughout.

Regarding `COc1cc(CC(C)N)c(OC)cc1Br` (configuration not stated), the Potency in [2] is 17.9 µM (active). In assay [4], the Potency entry was “inactive”.

Turning to `Cc1ccc(N=CN(C)C=Nc2ccc(C)cc2C)c(C)c1`, the Potency result in assay [2], in assay [4] and in [5] was “inactive” in each case.

On to `Nc1ccc(Cl)cc1C(=O)c1ccccc1F`, for which the Potency entry in assay [3], in [4] and in assay [5] was “inactive” each time.

Take `CC(CC(C(N)=O)(c1ccccc1)c1ccccc1)N(C)C` (configuration not stated): the Potency result in [2], in assay [3], in [4] and in assay [5] was “inactive” throughout.

As for `c1cc2c(c(N3CCNCC3)c1)OCCO2`, the Potency result in assay [2], in assay [3], in assay [4] and in [5] was “inactive” in each case.

As for `C[C@@H]1CC[C@H]2[C@@H](C)C(=O)O[C@@H]3O[C@@]4(C)CC[C@@H]1[C@]32OO4`, the Potency entry in assay [2] and in [4] was “inactive” each time.

For `O=C(CCCCl)c1ccc(F)cc1`, the Potency result in assay [2], in assay [3], in assay [4] and in assay [5] was “inactive” each time.

For the molecule `COc1cc(CC(C)N)cc2c1OCO2` (configuration not stated), the Potency result in assay [2], in [3] and in assay [4] was “inactive” throughout.

Regarding `Nc1ccc(N)cc1`, the Potency result in assay [2] and in [4] was “inactive” each time.

Take `COc1cc(N)c(Cl)cc1C(=O)NC1CN2CCC1CC2` (configuration not stated): the Potency result in [2], in assay [3] and in assay [4] was “inactive” in each case.

Take `CCCCC1C(=O)NC(=O)N(C2CCCCC2)C1=O` (configuration not stated): the Potency result in assay [2], in assay [3] and in assay [4] was “inactive” each time.

`CCC(=O)OC1(c2ccccc2)CCN(C)CC1`: the Potency result in assay [2], in [3] and in assay [4] was “inactive” in each case.

As for `CN(C)CCc1c[nH]c2cccc(O)c12`, the Potency result in [2], in assay [3], in assay [4] and in [5] was “inactive” throughout.

Turning to `CCCN(CCC)CCc1c[nH]c2ccccc12`, the Potency entry in [2], in assay [3] and in assay [4] was “inactive” each time.

Regarding `Cc1cccc(Cc2cnc[nH]2)c1C`, the Potency entry in assay [2], in assay [3], in assay [4] and in assay [5] was “inactive” in each case.

Turning to `Clc1ccc(CSC(Cn2ccnc2)c2ccc(Cl)cc2Cl)cc1` (configuration not stated), the Potency result in [3] was “inactive”.

For `Clc1ccc(C(OCCN2CCCCC2)c2ccccc2)cc1` (configuration not stated), the Potency entry in [2], in assay [3] and in assay [4] was “inactive” in each case.

In the case of `CCC(=O)O[C@H]1CC[C@H]2[C@@H]3CCC4=CC(=O)CC[C@]4(C)[C@H]3CC[C@]12C`, the Potency result in assay [2], in assay [3], in assay [4] and in [5] was “inactive” in each case.

Turning to `C[C@]12CC[C@H](O)CC1=CC[C@@H]1[C@@H]2CC[C@]2(C)C(=O)CC[C@@H]12`, the Potency entry in [2], in assay [4] and in assay [5] was “inactive” in each case.

In the case of `ClCCCN1CCN(c2cccc(Cl)c2)CC1`, the Potency result in assay [2], in [3], in assay [4] and in assay [5] was “inactive” in each case.

As to `COP(=S)(OC)Oc1ccc(S(N)(=O)=O)cc1`, the Potency result in assay [2], in [3], in [4] and in assay [5] was “inactive” each time.

With `CN1CCC(N(Cc2ccccc2)c2ccccc2)CC1`, the Potency entry in assay [2], in assay [3] and in assay [4] was “inactive” each time.
